Measurements: PubChem BioAssay
Active and inactive are the calls of the source. Cut-off read from the data, not from the text of the source, unless noted: active = inhibition above about 30%; inactive = the rest.

Biological target: Nuclear receptor coactivator 3 (Homo sapiens) (UniProt Q9Y6Q9)
Experiment: NCOA3 GAL4-fusion reporter inhibition – cell-based, luminescence, quadruplicate, confirmation (AID 588792;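 active = mean inhibition over 43.08%, the solvent-only control mean plus 3 SD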;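 note: 0% = DMSO treated cells and 100% = gossypol at 36 µM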)
Settings: HEK293 GAL4-SRC3 luciferase reporter, at 3.6 µM, active compounds read high

Chain of Nuclear receptor coactivator 3 (Homo sapiens) (Q9Y6Q9 whole entry, looked up, the tested form may be a part): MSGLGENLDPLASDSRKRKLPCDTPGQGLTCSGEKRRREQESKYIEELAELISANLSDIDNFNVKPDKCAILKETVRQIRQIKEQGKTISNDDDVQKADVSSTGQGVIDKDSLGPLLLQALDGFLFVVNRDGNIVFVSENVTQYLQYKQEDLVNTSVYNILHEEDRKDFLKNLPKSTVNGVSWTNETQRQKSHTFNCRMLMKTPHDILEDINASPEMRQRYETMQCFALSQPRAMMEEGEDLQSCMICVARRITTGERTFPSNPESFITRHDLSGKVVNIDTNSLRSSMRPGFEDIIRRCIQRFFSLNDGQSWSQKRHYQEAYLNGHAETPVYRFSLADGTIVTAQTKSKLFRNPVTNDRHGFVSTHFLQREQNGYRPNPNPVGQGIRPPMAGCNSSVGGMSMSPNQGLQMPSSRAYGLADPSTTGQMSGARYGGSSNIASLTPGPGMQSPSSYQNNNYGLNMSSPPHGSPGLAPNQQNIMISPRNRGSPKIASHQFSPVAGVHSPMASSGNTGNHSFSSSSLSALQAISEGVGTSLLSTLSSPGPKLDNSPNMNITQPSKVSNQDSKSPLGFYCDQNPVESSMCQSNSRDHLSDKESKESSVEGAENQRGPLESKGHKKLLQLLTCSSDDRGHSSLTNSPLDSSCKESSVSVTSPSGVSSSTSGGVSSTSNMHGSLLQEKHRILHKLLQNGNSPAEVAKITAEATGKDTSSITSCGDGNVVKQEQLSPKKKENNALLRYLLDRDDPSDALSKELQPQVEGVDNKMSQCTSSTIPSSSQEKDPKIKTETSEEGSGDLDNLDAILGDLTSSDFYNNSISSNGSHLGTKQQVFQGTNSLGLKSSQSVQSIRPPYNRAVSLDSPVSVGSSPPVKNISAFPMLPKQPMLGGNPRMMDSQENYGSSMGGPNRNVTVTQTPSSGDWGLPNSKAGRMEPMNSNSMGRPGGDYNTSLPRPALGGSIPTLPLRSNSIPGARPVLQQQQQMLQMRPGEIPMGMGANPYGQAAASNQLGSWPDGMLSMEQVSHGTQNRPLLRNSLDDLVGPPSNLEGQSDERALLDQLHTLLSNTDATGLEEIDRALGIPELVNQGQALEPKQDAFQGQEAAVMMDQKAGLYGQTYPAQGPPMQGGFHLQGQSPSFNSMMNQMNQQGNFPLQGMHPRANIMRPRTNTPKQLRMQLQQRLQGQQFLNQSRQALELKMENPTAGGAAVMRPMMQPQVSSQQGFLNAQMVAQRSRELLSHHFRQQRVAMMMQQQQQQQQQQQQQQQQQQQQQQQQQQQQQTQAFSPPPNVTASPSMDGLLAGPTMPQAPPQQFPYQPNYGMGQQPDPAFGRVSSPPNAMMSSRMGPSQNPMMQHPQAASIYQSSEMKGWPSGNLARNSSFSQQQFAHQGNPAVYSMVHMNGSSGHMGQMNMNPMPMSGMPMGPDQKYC

Row | Structure (SMILES) | inhibition
1 | Cc1cc(SCC(=O)N/N=C/c2ccc(O)cc2O)c(C)cc1Br | 20.6% (inactive)
2 | COc1ccc2c(=O)c3c(=O)n(CCc4ccccc4)c(C(C)C)nc3oc2c1 | 4.29% (inactive)
3 | C=CCc1cc(C(=O)N2CCCCC2)ccc1O | 14.5% (inactive)
4 | CCOC1=C2CN(S(=O)(=O)c3ccc(C)cc3)[C@H](c3ccc(CC)cc3)C[C@@H]2N(S(=O)(=O)c2ccc(C)cc2)[C@H](c2ccccc2)C1 | 10.9% (inactive)
5 | COc1ccc(Cl)cc1C(=O)Nn1c(-c2cccs2)nc2ccccc2c1=O | 25.5% (inactive)
6 | O=C(NC(=S)NNC(=O)c1cc2ccccc2cc1O)c1ccco1 | 26.9% (inactive)
7 | CCCC(=O)NC(c1ccc(C(C)C)cc1)c1ccc2cccnc2c1O (stereo not given) | 74.5% (active)
8 | c1ccc2c(c1)Nc1ccncc1S2 | 31.2% (inactive)
9 | COc1ccc(CNC(=O)COC(=O)c2cc(-c3ccc(Cl)s3)nc3ccccc23)cc1 | -14.9% (inactive)
10 | O=C(/C=C/c1ccc([N+](=O)[O-])cc1)c1ccccc(=O)c1O | 33% (inactive)
11 | CCCOc1cccc(C(=O)Nc2cc(NC(=O)c3ccco3)ccc2OC)c1 | 10.8% (inactive)
12 | Cc1ccc(-n2c(Cl)c(Cl)nc(Cl)c2=O)cc1 | 45.3% (active)
13 | O=C(N/N=C/c1cc(Br)c(Br)s1)c1ccncc1 | 31.1% (inactive)
14 | CS(=O)c1nc(-c2ccc(Br)cc2)cc(-c2ccccc2)c1C#N (stereo not given) | 43.9% (active)
15 | CC1=C(C(=O)N(C)C)CC(CC(=O)NCCCCc2ccccc2)C(=O)N1Cc1ccc(C(C)(C)C)cc1 (stereo not given) | -10.1% (inactive)
16 | CC(=O)c1c(C)[nH]c(C(=O)OCC(=O)Nc2c(C)cccc2C)c1C | 16.8% (inactive)
17 | Cc1cccc(OCC(O)Cn2c(=N)n(CCN3CCCCC3)c3ccccc32)c1 (stereo not given) | 2.86% (inactive)
18 | COc1cccc2[nH]c(=O)c(-c3ccccc3)cc12 | -103% (inactive)
19 | O=C(Nc1ccc2c(c1)CCC2)C1CCN(c2c3c(nc4ncnn24)CCC3)CC1 | 13.5% (inactive)
20 | COc1ccc(-c2nc3c(c(SCC(=O)N4CCOCC4)n2)Cc2c(CO)cnc(C)c2O3)cc1 | 5.29% (inactive)

Row | Structure (SMILES) | inhibition
21 | OC[C@H]1O[C@@H](Oc2ccc(O)cc2)[C@H](O)[C@@H](O)[C@@H]1O | 7.6% (inactive)
22 | c1ccc(Oc2cccc(Oc3ccccc3)n2)cc1 | 5.37% (inactive)
23 | CC(=O)Nc1ccc(S(=O)(=O)NCCSCc2ccccc2Cl)cc1 | 12.3% (inactive)
24 | CC/C(C)=N/Nc1cccc([N+](=O)[O-])c1 | 2.68% (inactive)
25 | NC(=S)N/N=C\c1c(OCc2ccccc2Cl)ccc2ccccc12 | 18.1% (inactive)
26 | CSc1ncccc1C(=O)NCc1nnc2ccccn12 | 3.35% (inactive)
27 | CC(C)Nc1nc(Cl)nc(NNC(=O)C(C)Oc2ccccc2)n1 (stereo not given) | -3.52% (inactive)
28 | COc1ccc(N/N=C/c2c(C(=O)O)ccc3ccccc23)cc1 | 31.2% (inactive)
29 | O=C(COc1ccccc1[N+](=O)[O-])Nc1ccc(N2CCN(C(=O)c3cccs3)CC2)cc1 | -7.09% (inactive)
30 | CC1CCC(C(C)C)C(OC(=O)Cn2c(-c3ccc(Br)cc3)[n+](C)c3ccccc32)C1 (stereo not given) | 3.76% (inactive)
31 | CC1(C)C2CCC(C2)C1C/C=N/NC(N)=S (stereo not given) | 17.5% (inactive)
32 | Cc1ccc2occ(/C=N/NC(=O)c3ccccc3Br)c(=O)c2c1 | 40.7% (inactive)
33 | CCOC(=O)c1cccc(NC(=O)CSc2nc3cccnc3n2C)c1 | 9.81% (inactive)
34 | CCOC(=O)C1CCCN(c2c(NCCCN(C)c3ccccc3)c(=O)c2=O)C1 (stereo not given) | -9.14% (inactive)
35 | Cc1cc(C)n(CCC(=O)N/N=C/c2ccccc2O)n1 | 18% (inactive)
36 | O=S(=O)(CC(CN1CCCCC1)N1CCCCC1)c1ccc2ccccc2c1 (stereo not given) | 4.5% (inactive)
37 | CCN(CC)CCCNc1nc2ccccc2c2nc(-c3ccncc3)nn12 | -2.05% (inactive)
38 | COc1ccc(CCN2C(=O)C(Oc3ccccc3C)C2c2ccc3c(c2)OCO3)cc1 (stereo not given) | 2.45% (inactive)
39 | Cc1nc2ccccn2c1-c1ccnn1S(=O)(=O)c1ccc(F)cc1 | 3.74% (inactive)
40 | O=C(O)c1ccc(Cl)c(S(=O)(=O)NCc2cccnc2)c1 | 0.83% (inactive)

Test system: transactivating tegument protein VP16 (Human herpesvirus 1), Gal4-VP16 luciferase reporter
Experiment: repression of VP16-driven luciferase reporter – cell-based, luminescence, high throughput, counter-screen for SRC3 inhibitor project (AID 588794)
Settings: mammalian cells, at 3.6 µM, active compounds read high

Row | Structure (SMILES) | inhibition
41 | Cc1cc(SCC(=O)N/N=C/c2ccc(O)cc2O)c(C)cc1Br | 23.2% (inactive)
42 | COc1ccc2c(=O)c3c(=O)n(CCc4ccccc4)c(C(C)C)nc3oc2c1 | 17.5% (inactive)
43 | C=CCc1cc(C(=O)N2CCCCC2)ccc1O | 19.9% (inactive)
44 | CCOC1=C2CN(S(=O)(=O)c3ccc(C)cc3)[C@H](c3ccc(CC)cc3)C[C@@H]2N(S(=O)(=O)c2ccc(C)cc2)[C@H](c2ccccc2)C1 | 35.4% (active)
45 | COc1ccc(Cl)cc1C(=O)Nn1c(-c2cccs2)nc2ccccc2c1=O | 22.1% (inactive)
46 | O=C(NC(=S)NNC(=O)c1cc2ccccc2cc1O)c1ccco1 | 61.6% (active)
47 | CCCC(=O)NC(c1ccc(C(C)C)cc1)c1ccc2cccnc2c1O (stereo not given) | 73.2% (active)
48 | c1ccc2c(c1)Nc1ccncc1S2 | 16.4% (inactive)
49 | COc1ccc(CNC(=O)COC(=O)c2cc(-c3ccc(Cl)s3)nc3ccccc23)cc1 | -13.6% (inactive)
50 | O=C(/C=C/c1ccc([N+](=O)[O-])cc1)c1ccccc(=O)c1O | 37.5% (active)
51 | CCCOc1cccc(C(=O)Nc2cc(NC(=O)c3ccco3)ccc2OC)c1 | 2.92% (inactive)
52 | Cc1ccc(-n2c(Cl)c(Cl)nc(Cl)c2=O)cc1 | 17.9% (inactive)
53 | O=C(N/N=C/c1cc(Br)c(Br)s1)c1ccncc1 | 18.5% (inactive)
54 | CS(=O)c1nc(-c2ccc(Br)cc2)cc(-c2ccccc2)c1C#N (stereo not given) | 26.6% (inactive)
55 | CC1=C(C(=O)N(C)C)CC(CC(=O)NCCCCc2ccccc2)C(=O)N1Cc1ccc(C(C)(C)C)cc1 (stereo not given) | -1.43% (inactive)
56 | CC(=O)c1c(C)[nH]c(C(=O)OCC(=O)Nc2c(C)cccc2C)c1C | 13.5% (inactive)
57 | Cc1cccc(OCC(O)Cn2c(=N)n(CCN3CCCCC3)c3ccccc32)c1 (stereo not given) | 20.6% (inactive)
58 | COc1cccc2[nH]c(=O)c(-c3ccccc3)cc12 | -36.1% (inactive)
59 | O=C(Nc1ccc2c(c1)CCC2)C1CCN(c2c3c(nc4ncnn24)CCC3)CC1 | 13.2% (inactive)
60 | COc1ccc(-c2nc3c(c(SCC(=O)N4CCOCC4)n2)Cc2c(CO)cnc(C)c2O3)cc1 | -10.4% (inactive)

Row | Structure (SMILES) | inhibition
61 | OC[C@H]1O[C@@H](Oc2ccc(O)cc2)[C@H](O)[C@@H](O)[C@@H]1O | -4.32% (inactive)
62 | c1ccc(Oc2cccc(Oc3ccccc3)n2)cc1 | 1.72% (inactive)
63 | CC(=O)Nc1ccc(S(=O)(=O)NCCSCc2ccccc2Cl)cc1 | 17.1% (inactive)
64 | CC/C(C)=N/Nc1cccc([N+](=O)[O-])c1 | 18% (inactive)
65 | NC(=S)N/N=C\c1c(OCc2ccccc2Cl)ccc2ccccc12 | 27.6% (inactive)
66 | CSc1ncccc1C(=O)NCc1nnc2ccccn12 | -2.69% (inactive)
67 | CC(C)Nc1nc(Cl)nc(NNC(=O)C(C)Oc2ccccc2)n1 (stereo not given) | 4.03% (inactive)
68 | COc1ccc(N/N=C/c2c(C(=O)O)ccc3ccccc23)cc1 | 36.5% (active)
69 | O=C(COc1ccccc1[N+](=O)[O-])Nc1ccc(N2CCN(C(=O)c3cccs3)CC2)cc1 | 7.15% (inactive)
70 | CC1CCC(C(C)C)C(OC(=O)Cn2c(-c3ccc(Br)cc3)[n+](C)c3ccccc32)C1 (stereo not given) | 35.8% (active)
71 | CC1(C)C2CCC(C2)C1C/C=N/NC(N)=S (stereo not given) | 13.4% (inactive)
72 | Cc1ccc2occ(/C=N/NC(=O)c3ccccc3Br)c(=O)c2c1 | 28.5% (inactive)
73 | CCOC(=O)c1cccc(NC(=O)CSc2nc3cccnc3n2C)c1 | 25.1% (inactive)
74 | CCOC(=O)C1CCCN(c2c(NCCCN(C)c3ccccc3)c(=O)c2=O)C1 (stereo not given) | -3.6% (inactive)
75 | Cc1cc(C)n(CCC(=O)N/N=C/c2ccccc2O)n1 | 4.14% (inactive)
76 | O=S(=O)(CC(CN1CCCCC1)N1CCCCC1)c1ccc2ccccc2c1 (stereo not given) | 6.94% (inactive)
77 | CCN(CC)CCCNc1nc2ccccc2c2nc(-c3ccncc3)nn12 | 41.3% (active)
78 | COc1ccc(CCN2C(=O)C(Oc3ccccc3C)C2c2ccc3c(c2)OCO3)cc1 (stereo not given) | 8.58% (inactive)
79 | Cc1nc2ccccn2c1-c1ccnn1S(=O)(=O)c1ccc(F)cc1 | 12.3% (inactive)
80 | O=C(O)c1ccc(Cl)c(S(=O)(=O)NCc2cccnc2)c1 | -9.62% (inactive)
